Values without a mark were called inactive. Results filed as inconclusive are left out. Activity calls are given as the source filed them. Calls come from the whole dose curve; as a rule, active = well fitted curve in the direction sought with a large enough effect in the repeat runs; inconclusive = weak or mixed curves; inactive = no such curve, though single readings can be large; an effect the other way counts as inactive or inconclusive.

The source of these data is PubChem BioAssay (Tox21).

A short description of test [1]: qHTS RealTime-Glo MT Cell Viability Assay in HEK293 cells - 16 hour (AID 1224872). Note: top concentration of the series differs between compounds; nearly all actives have a fitted effect of over 50% in size. The method in brief: (§1)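 Assay medium contained NanoLuc luciferase plus cell-permeant prosubstrate, added with HEK293 cells at 600 cells/well. After 5 h at 37 C/5% CO2 compounds were added; plates stayed at 37 C for 40 h with serial luminescence reads.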
A short description of test [2]: qHTS RealTime-Glo MT Cell Viability Assay in HepG2 cells - 8 hour (AID 1224873). Note: nearly all actives have a fitted effect of over 55% in size. The method in brief:
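HepG2 cells (600/well) mixed with RealTime-Glo MT reagent, settled 5 h at 37 C/5% CO2 before compound addition. Nonlytic NanoLuc luminescence from viable-cell prosubstrate reduction read repeatedly during 40 h treatment at 37 C.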

Test [3] in a line: qHTS RealTime-Glo MT Cell Viability Assay in HEK293 cells - 40 hour (AID 1224874). Note: nearly all actives have a fitted effect of over 50% in size. Particulars: RealTime-Glo luminescence; max response: active compounds read low. The method in brief: (§2)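 600 cells/well were plated with the nonlytic NanoLuc/prosubstrate reagent, pre-incubated 5 h, then given 23 nL of compound in DMSO. Incubation at 37 C for 40 h, with luminescence from viable-cell-reduced substrate read repeatedly from 0 h.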

The nature of test [4]: A CellTox Green Cytotoxicity Assay to monitor cytotoxicity in HEK293 cells - 24 hour (AID 1224875). Note: nearly all actives have a fitted effect of over 45% in size. Note: potency is the fitted concentration of half-maximal effect. The method in brief: (§3)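 HEK293 cells, 600/well, were preincubated 5 hours and then exposed to compounds at 37 C for up to 40 hours. A cell-impermeant cyanine dye staining dead-cell DNA was read by fluorescence at 0, 8, 16, 24, 32 and 40 h time points.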
A short description of test [5]: A CellTox Green Cytotoxicity Assay to monitor cytotoxicity in HepG2 cells - 16 hour (AID 1224876). Note: nearly all actives have a fitted effect of over 45% in size. Note: potency is the fitted concentration of half-maximal effect. Put shortly:
(§4)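 HepG2 cells, 600/well, preincubated 5 h with CellTox Green dye, then exposed to Tox21 compounds in DMSO at 37 C for up to 40 h. Dead-cell DNA fluorescence read at the indicated time point.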

A short description of test [6]: qHTS RealTime-Glo MT Cell Viability Assay in HepG2 cells - 32 hour (AID 1224877). Note: nearly all actives have a fitted effect of over 55% in size. Note: potency is the fitted concentration of half-maximal effect. The method in brief:
(§5)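 qHTS, HepG2, 600 cells/well, RealTime-Glo (NanoLuc + prosubstrate) added with cells; 5 h preincubation; DMSO compound addition; 37 C; luminescence at 0/8/16/24/32/40 h.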
Background: qHTS replaces the single test concentration by a dilution series.

Test [7] in a line: A CellTox Green Cytotoxicity Assay to monitor cytotoxicity in HepG2 cells - 24 hour (AID 1224878). Note: nearly all actives have a fitted effect of over 45% in size. Note: potency is the fitted concentration of half-maximal effect. The method in brief:
as §4

Test [8] can be described thus: A CellTox Green Cytotoxicity Assay to monitor cytotoxicity in HepG2 cells - 40 hour (AID 1224879). Note: nearly all actives have a fitted effect of over 40% in size. Note: potency is the fitted concentration of half-maximal effect. The method in brief: as §4
The nature of test [9]: qHTS RealTime-Glo MT Cell Viability Assay in HEK293 cells - 0 hour (AID 1224880). Note: top concentration of the series differs between compounds; nearly all actives have a fitted effect of over 45% in size. The method in brief: as §2
Test [10] can be described thus: A CellTox Green Cytotoxicity Assay to monitor cytotoxicity in HEK293 cells - 32 hour (AID 1224881). Note: nearly all actives have a fitted effect of over 40% in size. Note: potency is the fitted concentration of half-maximal effect. The method in brief: as §3
A short description of test [11]: A CellTox Green Cytotoxicity Assay to monitor cytotoxicity in HepG2 cells - 0 hour (AID 1224882). Note: nearly all actives have a fitted effect of over 35% in size. Note: potency is the fitted concentration of half-maximal effect. The method in brief:
as §4

Test [12] is described as follows: A CellTox Green Cytotoxicity Assay to monitor cytotoxicity in HEK293 cells - 8 hour (AID 1224884). Note: nearly all actives have a fitted effect of over 35% in size. Note: potency is the fitted concentration of half-maximal effect. Put shortly:
as §3

Test [13] is described as follows: qHTS RealTime-Glo MT Cell Viability Assay in HepG2 cells - 16 hour (AID 1224885). Note: nearly all actives have a fitted effect of over 50% in size. The method in brief: as §5
Test [14] can be described thus: qHTS RealTime-Glo MT Cell Viability Assay in HEK293 cells - 24 hour (AID 1224886). Note: top concentration of the series differs between compounds; nearly all actives have a fitted effect of over 50% in size. The method in brief:
as §1

Test [15] is described as follows: qHTS RealTime-Glo MT Cell Viability Assay in HEK293 cells - 8 hour (AID 1224887). The method in brief: as §2
Test [16] is described as follows: A CellTox Green Cytotoxicity Assay to monitor cytotoxicity in HEK293 cells - 16 hour (AID 1224888). Note: nearly all actives have a fitted effect of over 35% in size. Note: potency is the fitted concentration of half-maximal effect. Put shortly: as §3
Test [17] is described as follows: qHTS RealTime-Glo MT Cell Viability Assay in HepG2 cells - 0 hour (AID 1224889). Note: nearly all actives have a fitted effect of over 50% in size. The method in brief:
as §5

Test [18] is described as follows: A CellTox Green Cytotoxicity Assay to monitor cytotoxicity in HepG2 cells - 8 hour (AID 1224890). Note: nearly all actives have a fitted effect of over 45% in size. Note: potency is the fitted concentration of half-maximal effect. Put shortly:
as §4

A short description of test [19]: A CellTox Green Cytotoxicity Assay to monitor cytotoxicity in HEK293 cells - 40 hour (AID 1224871). Note: nearly all actives have a fitted effect of over 45% in size. Note: potency is the fitted concentration of half-maximal effect. The method in brief:
as §3

The nature of test [20]: A CellTox Green Cytotoxicity Assay to monitor cytotoxicity in HepG2 cells - 32 hour (AID 1224883). Note: nearly all actives have a fitted effect of over 50% in size. Note: potency is the fitted concentration of half-maximal effect. The method in brief: as §4
% is set by controls: 0 for no effect and ±100 for the full control effect.

With `CN(CCCN1c2ccccc2CCc2ccccc21)CC(=O)c1ccc(Cl)cc1`, the Potency entry in test [1], in [4], in [5], in [6], in test [7] and in test [10] was “inactive” in each case. The Potency entry in [11], in test [12], in test [14], in [15], in test [16] and in test [17] was “inactive” throughout. Also, the Potency result in [18] was “inactive”. The compound was classed as inactive in test [2], in test [9] and in test [13]. For the same compound, in test [3], the max response is -24.7%. Besides, the Potency in test [8] is 21.3 µM (active).
For the compound `COc1cc2c(cc1N)oc1ccccc12`, the Potency result in test [19], in [5], in [6], in [7], in test [11] and in [20] was “inactive” each time. For the same compound, the Potency result in [12], in test [16], in test [17] and in [18] was “inactive” in each case. Also, the compound was called inactive in test [9] and in test [13].
Take `O=C1CCC(C2CCCCC2)CC1`: the Potency in [19] was 49 µM (active); in [4], 43.6 µM (active); in test [5] it was 38.9 µM (active); in test [7] it was 38.9 µM (active); in [8] it was 38.9 µM (active); in test [10] it was 43.6 µM (active). In addition, the Potency in test [11] was 38.9 µM (active); in test [20] it was 38.9 µM (active); in test [12], 43.6 µM (active); in test [16], 43.6 µM (active); in [18], 27.5 µM (active). The compound was called inactive in test [2], in [9] and in test [13]. The Potency result in [6] and in test [17] was “inactive” throughout.
For the compound `CC(C)C(=O)OCC(C)(C)C(O)C(C)C` (stereo not drawn), the Potency entry in test [1], in [4], in [5], in [6], in test [7] and in test [8] was “inactive” each time. For the same compound, the Potency entry in test [10], in test [11], in test [20], in test [12], in test [14] and in [15] was “inactive” throughout. Besides, the Potency entry in test [16] and in test [18] was “inactive” in each case. The outcome in test [2], in [9] and in test [13] was inactive. Also, the max response in test [3] was 8.54%.
Turning to `ICCc1ccccc1`, the Potency entry in test [1], in test [5], in test [7], in test [8], in [11] and in test [20] was “inactive” in each case. Also, the Potency result in test [12], in test [14], in test [15], in test [17] and in test [18] was “inactive” in each case. Further, the compound was called inactive in test [2], in test [9] and in test [13]. For the same compound, the max response in test [3] was 22.5%. Further, the Potency in test [6] was 12.1 µM (active).
`CCNCCO`: the Potency result in test [1], in test [4], in test [5], in test [6], in test [7] and in test [10] was “inactive” in each case. Besides, the Potency entry in test [11], in [20], in test [12], in test [14], in test [15] and in test [17] was “inactive” throughout. Besides, the Potency entry in [18] was “inactive”. Besides, the compound was classed as inactive in [2], in test [9] and in test [13]. The max response in test [3] was 9.13%.
With `CCCCCCCCCCCCOCCOS(=O)(=O)O`, the Potency result in [1], in test [11], in test [14], in test [15] and in test [17] was “inactive” each time. In addition, the call in [2], in test [9] and in test [13] was inactive. In addition, the Potency was 24.5 µM (active) in test [4]; 49 µM (active) in test [5]; 49 µM (active) in test [7]; 54.9 µM (active) in [8]; 24.5 µM (active) in test [10]; 19.5 µM (active) in [12]. In addition, the Potency in test [16] is 21.9 µM (active); in [18], 54.9 µM (active).
For `CCCCOc1cc(C(=O)NCCN(CC)CC)c2ccccc2n1`, the outcome in test [2], in [9] and in test [13] was inactive. The Potency entry in test [4], in test [6], in test [10], in test [11], in [12] and in test [18] was “inactive” each time. The figures for the Potency in test [7], in test [8] and in test [20] were 21.3 µM (active), 23.9 µM (active) and 23.9 µM (active), respectively.
In the case of `OCCN1CCN(CCO)CC1`, the Potency entry in [1], in [5], in [6], in [7], in test [8] and in test [11] was “inactive” in each case. Also, the Potency entry in test [20], in test [12], in test [14], in test [15], in test [16] and in test [17] was “inactive” in each case. Besides, the Potency result in test [18] was “inactive”. The compound was classed as inactive in test [2], in [9] and in test [13]. In addition, the max response in test [3] was 1.21%.
As for `CCCCCCCCc1ccc(S(=O)(=O)O)cc1`, the Potency result in test [1], in test [6], in test [11], in test [12], in test [14] and in [15] was “inactive” throughout. In addition, the Potency entry in test [18] was “inactive”. Also, the call in test [2], in test [9] and in test [13] was inactive. Also, the max response in test [3] is -16.1%. Moreover, the Potency is 48.6 µM (active) in test [4] and 54.5 µM (active) in test [10].
Take `CCC1(C)NC(=O)NC1=O` (stereo not drawn): the Potency entry in [1], in [4], in test [6], in [11], in [12] and in test [14] was “inactive” each time. Further, the Potency result in test [15] and in test [18] was “inactive” each time. Also, the compound was called inactive in test [2], in [9] and in test [13]. For the same compound, in test [3], the max response is -2.11%.
With `CC(=O)Oc1cc(C(C)C)c(OCCN(C)C)cc1C`, the outcome in test [2], in test [9] and in test [13] was inactive. The Potency result in test [4], in test [5], in [6], in test [7], in test [8] and in [11] was “inactive” each time. For the same compound, the Potency entry in test [20], in test [12], in test [16] and in test [18] was “inactive” throughout.
In the case of `O=C1CCCCCCCCCCC(=O)OCCO1`, the call in test [2], in test [9] and in test [13] was inactive. Besides, in test [3], the max response was -13.7%. Besides, the Potency result in [5], in test [6], in [11], in [12], in test [14] and in test [16] was “inactive” in each case. In addition, the Potency entry in [17] and in [18] was “inactive” each time. Further, the Potency in [7] is 21.9 µM (active); in [8], 24.5 µM (active); in test [20], 24.5 µM (active).
For the compound `NCCCN1CCN(CCCN)CC1`, the Potency entry in test [1], in test [5], in [11], in [12], in [14] and in test [15] was “inactive” throughout. For the same compound, the Potency entry in test [16], in test [17] and in test [18] was “inactive” throughout. The compound was classed as inactive in test [2], in test [9] and in test [13]. Moreover, the max response in [3] is 6.33%.
`CC1=NN(c2cc(Cl)c(S(=O)(=O)O)cc2Cl)C(=O)C1N=Nc1ccc(S(=O)(=O)O)cc1` (stereo not drawn): the Potency entry in test [1], in test [4], in test [6], in test [10], in [11] and in [12] was “inactive” throughout. Moreover, the Potency result in test [14], in test [15] and in test [18] was “inactive” each time. Besides, the call in [2] and in test [13] was inactive. The max response in [3] was 4.23%.
Regarding `O=C(O)C(=O)Cc1c[nH]c2ccccc12`, the call in test [2] and in [13] was inactive. For the same compound, the max response in test [3] was 2.14%. Also, the Potency entry in test [4], in test [5], in test [6], in test [7], in test [8] and in test [20] was “inactive” throughout. Also, the Potency result in test [12], in test [14], in test [15] and in test [18] was “inactive” throughout.
